Reference: the supplement of paper PMC11624193, “Coupling cellular drug-target engagement to downstream pharmacology with CeTEAM” (Nature Communications, 2024)
Several values for one entry are separate records, joined by “and”; a condition that tells them apart may be missing. Equal values may be shown once. Where a name gives a salt, the structure may show the parent alone.

biological target: PARP1 L713F-nLuc biosensor (HCT116) (UniProt P09874); experiment: PARP1 L713F-nLuc/akaLuc ratio relative to DMSO control (biosensor stabilization) (fold change); higher = more PARP1 biosensor stabilization (target engagement / stabilizer), active = hit call of the paper; conditions: stock concentration (mM; final µM = stock mM x 1): 10; 24 h
Sequence (P09874 whole entry L713F, looked up): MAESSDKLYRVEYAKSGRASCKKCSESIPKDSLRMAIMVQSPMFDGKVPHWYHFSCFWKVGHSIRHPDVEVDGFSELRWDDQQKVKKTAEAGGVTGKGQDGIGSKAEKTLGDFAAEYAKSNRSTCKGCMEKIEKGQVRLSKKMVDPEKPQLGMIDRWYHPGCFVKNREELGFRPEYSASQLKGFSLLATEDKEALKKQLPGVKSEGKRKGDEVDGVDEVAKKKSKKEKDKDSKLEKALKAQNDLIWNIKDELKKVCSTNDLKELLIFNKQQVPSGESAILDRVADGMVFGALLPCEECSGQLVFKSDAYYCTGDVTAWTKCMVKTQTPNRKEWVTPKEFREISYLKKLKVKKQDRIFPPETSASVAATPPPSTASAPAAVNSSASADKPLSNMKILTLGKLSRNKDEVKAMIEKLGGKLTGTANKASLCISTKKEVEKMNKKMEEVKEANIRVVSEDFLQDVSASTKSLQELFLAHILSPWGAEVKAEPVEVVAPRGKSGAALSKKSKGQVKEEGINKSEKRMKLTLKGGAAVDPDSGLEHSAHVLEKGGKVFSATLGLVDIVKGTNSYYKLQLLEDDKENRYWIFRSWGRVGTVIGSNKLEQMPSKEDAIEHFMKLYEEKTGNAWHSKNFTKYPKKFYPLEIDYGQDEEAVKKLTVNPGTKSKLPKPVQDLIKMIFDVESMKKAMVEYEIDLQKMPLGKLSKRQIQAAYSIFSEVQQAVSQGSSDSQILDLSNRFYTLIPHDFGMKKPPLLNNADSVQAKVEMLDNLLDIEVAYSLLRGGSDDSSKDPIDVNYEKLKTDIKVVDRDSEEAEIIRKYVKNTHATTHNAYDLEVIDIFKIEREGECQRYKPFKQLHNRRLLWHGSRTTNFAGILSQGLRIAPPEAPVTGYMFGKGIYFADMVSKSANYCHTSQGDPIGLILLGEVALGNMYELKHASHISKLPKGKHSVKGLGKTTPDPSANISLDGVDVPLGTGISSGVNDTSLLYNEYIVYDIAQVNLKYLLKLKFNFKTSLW

SMILES	PARP1 L713F-nLuc/akaLuc ratio
Cc1cc(CN)cc(C)c1-c1ncn(C)c1-c1ccnc2cc(F)ccc12 [BI-9321 (trihydrochloride)]	0.66 (inactive)
Cc1cc(C)c(CNC(=O)c2cc(Cl)c3c(c2C)O[C@@](C)([C@H]2CC[C@H](N(C)C)CC2)O3)c(=O)[nH]1 [Valemetostat (tosylate)]	1.05 (inactive)
O=C(O)c1ccc(CN2CCC(CN[C@@H]3C[C@H]3c3ccccc3)CC2)cc1	0.815 (inactive) and 0.79 (inactive) and 0.987 (inactive)
NC[C@@](O)(c1ccc(Cl)cc1)c1ccc(-c2cn[nH]c2)cc1	0.809 (inactive)
O=c1[nH]c(=O)n([C@H]2C[C@H](O)[C@@H](CO)O2)cc1C(F)(F)F [Trifluridine]	0.548 (inactive)
O=[N+]([O-])c1cc(Nc2ccc3nonc3c2[N+](=O)[O-])ccc1Cl	1.28 (inactive)
CN1CCN(c2ccc(C(=O)Nc3ccc([C@@H]4C[C@H]4N)cc3)cc2)CC1	0.684 (inactive)
CCc1cncnc1N1CCN(Cc2nc3ccc(C(F)(F)F)cc3[nH]2)CC1	0.681 (inactive)
CCc1cccc(CC)c1NC(=O)N1Cc2[nH]nc(NC(=O)c3ccc(N4CCN(C)CC4)cc3)c2C1	0.92 (inactive)
COc1cc2c(NC3CCN(C)CC3)nc(N3CCCN(C)CC3)nc2cc1OCCOCCN(C)C	1.43 (inactive)
CC[C@@H]1CN(C(=O)NCC(F)(F)F)C[C@@H]1c1cnc2cnc3[nH]ccc3n12 [Upadacitinib]	1.32 (inactive)
COc1cc(OC2CCN(C)CC2)ccc1Nc1ncc2c(n1)n(C1CCCC1)c(=O)n2C	1.18 (inactive)
O=C(CC[C@H](NC(=O)OCc1ccccc1)C(=O)O)NCCCC[C@H](NC(=O)OCc1ccccc1)C(=O)Nc1ccccc1	1.06 (inactive)
Cc1nc(N)sc1-c1ccnc(Nc2ccc(N3CCOCC3)cc2)n1	0.726 (inactive)
O=C([C@@H](Cc1cccc(C(F)(F)F)c1)NS(=O)(=O)c1cc(F)c2c(c1)CCNC2)N1CCCC1 [PFI-2 (hydrochloride)]	0.92 (inactive)
CCCS(=O)(=O)N[C@H]1C[C@@H](N(C)c2ncnc3[nH]ccc23)C1 [Abrocitinib]	0.869 (inactive)
N#CC[C@H](C1CCCC1)n1cc(-c2ncnc3[nH]ccc23)cn1 [Ruxolitinib (S enantiomer)]	1.63 (inactive)
CC(CCc1ccccn1)(CCc1ccccn1)C(=O)c1ccccc1	1.27 (inactive)
O=C(/C=C\n1cnc(-c2cc(C(F)(F)F)cc(C(F)(F)F)c2)n1)NNc1ccccn1 [Verdinexor (KPT-335)]	0.35 (inactive)

SMILES	PARP1 L713F-nLuc/akaLuc ratio
CC(C)(Oc1ccc(Cl)cc1)C(=O)Nc1ccc(OCc2ccc(C#N)cc2)cc1 [AMPK activator 4]	1.2 (inactive)
Cc1cccc(-c2nn3c(c2-c2ccnc4ccc(C(N)=O)cc24)CCC3)n1	0.664 (inactive)
Cc1cc(Nc2nc(CC3(C(=O)O)CCN(C(=O)c4cccc(Cl)c4Cl)CC3)ccc2F)n[nH]1	1.6 (inactive)
CC1Oc2cc(cnc2N)-c2c(nn(C)c2C#N)CN(C)C(=O)c2ccc(F)cc21 (stereo not drawn)	1.13 (inactive)
Cc1cc(Nc2cc(CN3CCOCC3)c3nc(C)c(Cc4ccc(Cl)cc4F)n3n2)n[nH]1 [Gandotinib]	1.75 (inactive)
C[C@@H]1CC[C@@]2(OC1)O[C@H]1C[C@H]3[C@@H]4CC=C5C[C@@H](O[C@@H]6O[C@H](CO)[C@@H](O[C@@H]7O[C@@H](C)[C@H](O[C@@H]8O[C@@H](C)[C@H](O)[C@@H](O)[C@H]8O)[C@@H](O)[C@H]7O)[C@H](O)[C@H]6O[C@@H]6O[C@@H](C)[C@H](O)[C@@H](O)[C@H]6O)CC[C@]5(C)[C@H]4CC[C@]3(C)[C@@]1(O)[C@@H]2C [Paris saponin VII]	1.01 (inactive)
CCS(=O)(=O)N1CC(CC#N)(n2cc(-c3ncnc4[nH]ccc34)cn2)C1 [Baricitinib (phosphate)]	1.19 (inactive)
Nc1ccn([C@@H]2O[C@H](CO)[C@@H](O)C2(F)F)c(=O)n1 [Gemcitabine]	0.416 (inactive)
Nc1nc(=O)n([C@H]2C[C@H](O)[C@@H](CO)O2)cc1F [5-Fluoro-2'-deoxycytidine]	0.559 (inactive)
O=C(O)CNC(=O)c1ncc(-c2cccc(F)c2)cc1O	0.618 (inactive)
NC(=O)c1cc(F)cc2c1C(=O)N(C1CCN(C3CCC(F)(F)CC3)CC1)C2	6 (active)
Nc1nc(Cl)nc2c1ncn2[C@@H]1O[C@H](CO)[C@@H](O)[C@@H]1F [Clofarabine]	0.577 (inactive)
NC(=O)c1cccc2cn(-c3ccc([C@@H]4CCCNC4)cc3)nc12 [Niraparib (tosylate)]	7.76 (active)
CC(C)NC(=O)COc1cccc(-c2nc(Nc3ccc4[nH]ncc4c3)c3ccccc3n2)c1	0.38 (inactive)
CC(C)N(C(=O)c1cc(F)ccc1Oc1cncnc1N1CC2(CCN(CC3CCC(NS(C)(=O)=O)CC3)CC2)C1)C(C)C (stereo not drawn)	0.677 (inactive)
CCN(CC)CCNC(=O)c1c(C)[nH]c(/C=C2\C(=O)Nc3ccc(-c4csc(-c5ccccc5)n4)cc32)c1C [Amcasertib (BBI503)]	0.885 (inactive)
CO[C@H]1CNC[C@@H](OCC2CCC(F)(F)CC2)[C@@H]1Nc1ncc(-c2cncc(C)c2)c2cc(C)c(=O)[nH]c12	1.63 (inactive)
CC1(N)CCN(c2cccnc2NC(=O)c2nc(-c3ncccc3C(F)(F)F)cnc2N)CC1 [Darovasertib]	0.6 (inactive)
CC(=O)Nc1cc(Oc2ccc3c(nc(Nc4ccc(F)cc4F)n3C)c2C)ccn1	0.89 (inactive)
